# Source: PubChem BioAssay (NCATS)
# Results filed as inconclusive are left out. Entries that show only a call come without a potency. Active and inactive are the calls of the source. Unless noted, calls come from the whole dose curve; as a rule, active = well fitted curve in the direction sought with a large enough effect; inconclusive = small, poorly fitted or top-dose-only effect, or another doubt; inactive = no such curve, though single readings can be large; an effect the other way counts as inactive or inconclusive. Where a SMILES comes first, the peptide text is derived from it.
# What was measured:
# [1] = test system: Zika virus NS2B-NS3 protease; test: Primary screen GU AMC qHTS for Zika virus inhibitors (AID 1347154); note: nearly all actives have a fitted effect of over 70% in size; note: potency is the fitted concentration of half-maximal effect
# Procedure, shortened: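 Unlinked Zika NS2B hydrophilic domain/NS3 protease domain noncovalent complex (25 nM final) in 10 mM Tris-HCl pH 8.0, 0.01% Tween 20, with AMC peptide substrate. Fluorescence (ex 340, em 450 nm) change over 15 min, room temperature; percent inhibition fitted to 4-parameter Hill equation.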
# [2] = Primary qHTS for small molecule stabilizers of the endoplasmic reticulum resident proteome: Secreted ER Calcium Modulated Protein (SERCaMP) assay (AID 1508630); note: potency is the fitted concentration of half-maximal effect
# Procedure, shortened: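 GLuc-SERCaMP-expressing SH-SY5Y cells, pretreated 16 h with compound, are challenged with thapsigargin to empty ER calcium stores; after 4 h, coelenterazine is added directly to the medium and luminescence is imaged.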
# [3] = molecular target: Mitogen-activated protein kinase 10 (Mus musculus) (UniProt Q61831); test: JNK3 AlphaScreen Assay (AID 530; active = well fitted curve in either direction with a large enough effect, not every such curve was filed as active;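 note: kinase came from lysate of stimulated human HepG2 cells; signal reports phosphorylation of biotinylated GST-cJun 1-79 at Ser73 with 10 µM ATP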)
# Procedure, shortened: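 Inhibitors reduce antibody binding to phosphorylated biotin-cJun, lowering AlphaScreen luminescence. Lysates from HepG2 cells pre-activated by IL-1beta plus TNF-alpha supplied JNK3; compounds were titrated.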
# [4] = molecular target: 3',5'-cyclic-AMP phosphodiesterase 4B (Homo sapiens) (UniProt Q07343); test: qHTS Assay for Inhibitors of PDE-IV (AID 607; active = well fitted activation curve with a large enough effect in the main read-out, with a control signal flat, not every such curve was filed as active)
# Chain of 3',5'-cyclic-AMP phosphodiesterase 4B (Homo sapiens) (Q07343 whole entry, looked up): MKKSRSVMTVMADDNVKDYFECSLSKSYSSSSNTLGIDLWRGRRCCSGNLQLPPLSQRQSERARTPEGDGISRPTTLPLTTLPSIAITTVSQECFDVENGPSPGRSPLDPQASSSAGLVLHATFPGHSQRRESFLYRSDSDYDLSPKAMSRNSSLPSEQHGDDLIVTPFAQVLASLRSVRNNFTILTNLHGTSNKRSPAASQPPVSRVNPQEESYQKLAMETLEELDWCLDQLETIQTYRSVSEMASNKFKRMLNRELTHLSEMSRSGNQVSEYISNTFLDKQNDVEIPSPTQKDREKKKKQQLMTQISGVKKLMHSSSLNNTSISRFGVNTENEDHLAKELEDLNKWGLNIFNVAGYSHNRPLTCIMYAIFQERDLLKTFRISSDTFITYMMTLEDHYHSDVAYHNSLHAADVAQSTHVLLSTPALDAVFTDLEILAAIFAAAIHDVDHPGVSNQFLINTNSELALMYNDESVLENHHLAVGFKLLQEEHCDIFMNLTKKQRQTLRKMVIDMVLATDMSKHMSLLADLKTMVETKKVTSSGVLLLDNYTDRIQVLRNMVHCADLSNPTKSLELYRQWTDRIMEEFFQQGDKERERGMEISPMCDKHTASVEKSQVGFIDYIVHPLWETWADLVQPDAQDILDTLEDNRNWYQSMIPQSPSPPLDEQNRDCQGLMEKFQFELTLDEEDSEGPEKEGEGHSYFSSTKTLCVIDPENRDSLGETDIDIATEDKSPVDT
# Procedure, shortened: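 ACTOne HEK293 cells carry a modified cAMP-gated CNG channel and express endogenous PDE4; plated 1000 cells/well, compounds up to 22.9 uM final. Membrane-potential dye fluorescence (ex 535/em 590) was read; parental cells received 10 uM forskolin + 100 uM RO 20-1724.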
# [5] = molecular target: Luciferin 4-monooxygenase (Photinus pyralis) (UniProt P08659); test: Biochemical firefly luciferase enzyme assay for NPC (AID 624030);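 note: purified P. pyralis luciferase at 10 nM with luciferin and ATP substrate; nearly all actives have a fitted effect of over 70% in size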
# Chain of Luciferin 4-monooxygenase (Photinus pyralis) (P08659 whole entry, looked up): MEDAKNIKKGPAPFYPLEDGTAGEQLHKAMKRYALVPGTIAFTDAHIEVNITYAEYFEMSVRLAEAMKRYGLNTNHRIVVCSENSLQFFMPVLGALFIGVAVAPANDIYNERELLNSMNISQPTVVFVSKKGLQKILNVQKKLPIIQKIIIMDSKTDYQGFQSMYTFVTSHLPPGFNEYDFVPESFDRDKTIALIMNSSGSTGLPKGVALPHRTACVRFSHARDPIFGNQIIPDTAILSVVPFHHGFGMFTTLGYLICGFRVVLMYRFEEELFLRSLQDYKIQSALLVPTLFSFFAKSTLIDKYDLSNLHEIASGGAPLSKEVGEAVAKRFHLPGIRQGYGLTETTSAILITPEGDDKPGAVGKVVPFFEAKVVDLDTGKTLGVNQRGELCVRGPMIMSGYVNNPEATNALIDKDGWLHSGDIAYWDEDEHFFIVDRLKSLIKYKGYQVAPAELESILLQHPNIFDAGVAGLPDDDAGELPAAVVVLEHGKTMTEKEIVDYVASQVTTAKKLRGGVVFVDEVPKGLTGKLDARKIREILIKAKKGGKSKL
# Procedure, shortened: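 Counter-screen for direct inhibition of the luciferase enzyme by approved-drug library compounds, run at 10 nM enzyme in 50 mM Tris acetate (final). Luminescence was read within 5 min of enzyme-buffer addition and normalized to PTC124 versus DMSO (0%).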
# [6] = Confirmatory qHTS for small molecule stabilizers of the endoplasmic reticulum resident proteome: Secreted ER Calcium Modulated Protein (SERCaMP) assay (AID 1508628); note: nearly all actives have a fitted effect of over 40% in size; note: potency is the fitted concentration of half-maximal effect
# Procedure, shortened: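 SH-SY5Y cells stably expressing GLuc-SERCaMP, treated 16 h with compound (primary 1.53, 7.67, 38.3 uM; confirmation 11 concentrations, up to 76.6 uM), then 100 nM thapsigargin for 4 h. Secreted Gaussia luciferase in medium read by coelenterazine luminescence.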
# [7] = molecular target: Glucocorticoid receptor (Homo sapiens) (UniProt P04150); test: GR-EFC Redistribution (AID 451; calls by dose curve; note: potency is the fitted concentration of half-maximal effect); conditions: CHO-K1 GR-EFC translocation, beta-gal luminescence, 2 h
# Chain of Glucocorticoid receptor (Homo sapiens) (P04150 whole entry, looked up, the tested form may be a part): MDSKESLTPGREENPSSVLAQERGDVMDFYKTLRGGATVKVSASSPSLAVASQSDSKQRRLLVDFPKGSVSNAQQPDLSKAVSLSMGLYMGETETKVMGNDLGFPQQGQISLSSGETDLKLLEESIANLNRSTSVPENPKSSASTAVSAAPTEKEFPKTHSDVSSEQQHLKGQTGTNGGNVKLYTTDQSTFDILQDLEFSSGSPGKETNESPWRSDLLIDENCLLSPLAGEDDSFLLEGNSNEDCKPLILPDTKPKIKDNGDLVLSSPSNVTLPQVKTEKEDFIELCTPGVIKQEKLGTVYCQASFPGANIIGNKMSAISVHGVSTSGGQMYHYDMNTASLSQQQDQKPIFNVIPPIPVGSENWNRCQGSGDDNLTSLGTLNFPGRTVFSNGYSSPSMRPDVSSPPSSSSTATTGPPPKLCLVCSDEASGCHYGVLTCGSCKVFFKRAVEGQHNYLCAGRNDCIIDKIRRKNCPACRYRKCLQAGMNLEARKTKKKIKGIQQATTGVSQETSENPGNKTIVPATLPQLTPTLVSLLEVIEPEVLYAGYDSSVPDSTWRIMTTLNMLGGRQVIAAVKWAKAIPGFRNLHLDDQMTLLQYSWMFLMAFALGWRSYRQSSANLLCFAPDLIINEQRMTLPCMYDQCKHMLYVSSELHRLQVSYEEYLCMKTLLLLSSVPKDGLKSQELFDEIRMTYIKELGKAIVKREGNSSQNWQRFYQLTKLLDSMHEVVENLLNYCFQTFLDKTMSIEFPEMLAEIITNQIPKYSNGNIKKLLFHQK
# Procedure, shortened: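 CHO-K1 cells stably expressing nuclear-localized β-gal enzyme acceptor and GR fused C-terminally to the enzyme donor fragment; ligand-driven nuclear translocation restores β-gal by complementation. Compounds titrated up to 46 uM final, 2 h at 37 °C; luminescence read.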
# [8] = qHTS Assay for Lipid Storage Modulators (AID 1519; calls by dose curve); conditions: Drosophila S3 cells, BODIPY lipid droplet/cell ratio, laser cytometry, cells loaded with oleic acid
# Procedure, shortened: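 Cells seeded at 5,000 per well were treated with compounds over a concentration series and loaded with oleic acid (400 uM, as added). Lipid droplet fluorescence (488 nm excitation, 500-530 nm channel) was read by laser-scanning cytometry and normalized to 20 uM Triacsin C.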
# [9] = molecular target: DNA dC->dU-editing enzyme APOBEC-3G (Homo sapiens) (UniProt Q9HC16); test: qHTS for inhibitors of Vif-A3G interactions: Validation (AID 588379)
# Chain of DNA dC->dU-editing enzyme APOBEC-3G (Homo sapiens) (Q9HC16 whole entry, looked up): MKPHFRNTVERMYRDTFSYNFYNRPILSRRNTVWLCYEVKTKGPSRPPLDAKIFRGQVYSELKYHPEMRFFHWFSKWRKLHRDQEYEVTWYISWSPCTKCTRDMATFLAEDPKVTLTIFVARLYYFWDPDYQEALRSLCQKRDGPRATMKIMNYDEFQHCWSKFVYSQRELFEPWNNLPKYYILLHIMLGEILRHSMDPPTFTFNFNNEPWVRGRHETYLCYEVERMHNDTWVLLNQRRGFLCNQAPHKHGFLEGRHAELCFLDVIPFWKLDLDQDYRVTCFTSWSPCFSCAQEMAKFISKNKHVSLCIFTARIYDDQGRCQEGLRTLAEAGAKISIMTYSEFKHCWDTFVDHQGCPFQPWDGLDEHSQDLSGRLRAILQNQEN
# Procedure, shortened: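 HeLa cells stably expressing Vif and A3G-eYFP, 700 cells/well, incubated overnight at 37 deg C, then exposed to compound overnight at 37 deg C. Inhibition of Vif-mediated degradation read as increased yellow fluorescence (Ex 488/Em 500-530) by laser-scanning cytometry.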
molecule,measurement,setting,value
CC(Cc1cccc(C(F)(F)F)c1)NCCCc1ccccc1 (stereo not drawn),Potency,[1],inactive
same,Potency,[2],inactive
CCCC[C@@H](C)[C@@H](OC(=O)C[C@@H](CC(=O)O)C(=O)O)[C@H](C[C@@H](C)C[C@H](O)CCCC[C@@H](O)C[C@H](O)[C@H](C)N)OC(=O)C[C@H](CC(=O)O)C(=O)O,Potency,[1],inactive
same,Potency,[2],inactive
COc1cc(OC2CCN(C(C)=O)CC2)ccc1C(=O)N1CCC(N2C(=O)OCc3ccccc32)CC1,Potency,[1],inactive
same,Potency,[2],inactive
C[C@H]1C[C@H](C)C(=O)[C@@H]([C@H](O)CC2CC(=O)NC(=O)C2)C1,outcome,[3],inactive
same,Potency,[4],inactive
same,Potency,[5],inactive
same,Potency,[1],inactive
same,Potency,[6],0.282 µM (active)
C=CCN1CCC23c4c5ccc(O)c4OC2/C(=N/N=C2\CCC4(O)C6Cc7ccc(O)c8c7C4(CCN6CC=C)C2O8)CCC3(O)C1C5 (stereo not drawn),Potency,[1],inactive
same,Potency,[2],inactive
NC(N)=NCCCCCCCCCCN=C(N)N,Potency,[7],> 46 µM (inactive)
same,outcome,[3],inactive
same,Potency,[4],inactive
same,"activity change, negative = inhibition",[8]; at 57.5 µM (top of the series),-3.22% (inactive)
same,max response,[8]; measured here: cell count channel max response,7.9%
same,max response,[8]; measured here: lipid channel max response,7.14%
same,Potency,[9],inactive
same,Potency,[1],inactive
same,Potency,[6],inactive
same,Potency,[2],inactive
c1ccc2sc(C3(N4CCCC4)CCCCC3)cc2c1,Potency,[1],inactive
same,Potency,[6],39.8 µM (active)
Cc1[nH]c2ccc(Cl)cc2c1C1=CCNCC1,Potency,[1],inactive
same,Potency,[2],35.5 µM (active)
CCCCC[C@@H](/C=C/C=C\C/C=C\C/C=C\CCCC(=O)O)OO,"activity change, negative = inhibition",[1],15.4% [at 0.59 µM] (inactive)
same,"activity change, negative = inhibition",[2],-17.3% [at 0.478 µM] (inactive)
CCN1C[C@]2(COC)CC[C@H](OC)[C@@]34C5C[C@@H]6[C@@H](OC)C[C@@]7(OCO[C@@]7([C@@H](O)C23)[C@@H]14)C5[C@H]6OC (stereo partly drawn),Potency,[1],inactive
same,Potency,[2],inactive
CC(N)(COP(=O)(O)Oc1ccccc1)C(=O)O (stereo not drawn),Potency,[1],inactive
same,Potency,[2],inactive
H-YGGFLRKYPK-OH,"activity change, negative = inhibition",[1],17.1% [at 6.83 µM] (inactive)
same,"activity change, negative = inhibition",[2],-17% [at 3.88 µM] (inactive)
CCCCCCCCCCCCCCCCOC[C@@H](COP(=O)([O-])OCC[N+](C)(C)C)OC(C)=O,"activity change, negative = inhibition",[1],5.71% [at 6.83 µM] (inactive)
same,"activity change, negative = inhibition",[2],-29.1% [at 3.88 µM] (inactive)
CN(C(=O)Cc1ccc(Cl)c(Cl)c1)C(CN1CCCC1)c1cccc(N=C=S)c1 (stereo not drawn),Potency,[1],inactive
same,Potency,[2],inactive
COC[C@H]([C@@H](O)[C@@H](O)C(=O)NCC[C@@H](C)c1nc(/C=C/C[C@H]2OC3(C[C@H](O)[C@H]2C)OC([C@@H](C[C@@H](O)[C@@H](C)[C@@H](O)[C@@H](C)/C=C(C)/C(C)=C/C=C/C(C)=C\C#N)OC)[C@@H](OP(=O)(O)O)C3(C)C)co1)N(C)C (stereo partly drawn),"activity change, negative = inhibition",[1],9.25% [at 4.99 µM] (inactive)
same,"activity change, negative = inhibition",[2],257% [at 1.51 µM] (inactive)
NC(=O)[C@@H]1CCCN1C(=O)[C@H](Cc1ccccc1)NC(=O)[C@@H]1CCCN1C(=O)[C@@H](N)Cc1ccc(O)cc1 (H-YPFP-NH2),"activity change, negative = inhibition",[1],12.8% [at 6.83 µM] (inactive)
same,"activity change, negative = inhibition",[2],-13.2% [at 3.88 µM] (inactive)
COc1ccc2c(c1O)-c1cc(O)cc3c1[C@@H](C2)N(C)CC3,Potency,[1],29.9 µM (active)
same,Potency,[2],inactive
CCCC[C@H]1C(=O)O[C@H](C)[C@H](NC(=O)c2cccc(NC=O)c2OC)C(=O)O[C@@H](C)[C@@H]1OC(=O)CC(C)C,Potency,[1],inactive
same,Potency,[2],inactive
N[C@]1(C(=O)O)CC[C@@H](C(=O)O)C1 (racemic),Potency,[1],inactive
same,Potency,[2],inactive
COC(C/C=C/C=C/CC/C=C\CC(C)/C=C\C(=C/C(=O)O)CC(=O)O)/C(C)=C\C=C(/C)C(=O)O (stereo not drawn),"activity change, negative = inhibition",[1],8.89% [at 6.83 µM] (inactive)
same,"activity change, negative = inhibition",[2],-26.8% [at 3.88 µM] (inactive)
COc1ccc(C(=O)O[C@H]2CC[C@@]3(C)C4CCC5[C@]6(O)C[C@H](O)[C@@]7(O)C(CN8C[C@@H](C)CC[C@H]8[C@@]7(C)O)[C@]6(O)C[C@@]53O[C@@]42O)cc1OC (stereo partly drawn),Potency,[1],inactive
same,Potency,[2],inactive
